According to PubChem BioAssay AID1047 (SRMLSC, 2008):
Among all 1,500 compounds or so, about 1,400 (93%) were called active. How the calls were made is not given here. The set was probably picked from earlier hits. The list is a sample of the results. Entries with a potency or affinity are not part of this list.

assay: growth suppression of PTEN-null colon cells, dose response, cell-based, HCT116 PTEN knockout (AID 1047); conditions: CellTiter-Glo, 60 h; series mostly up to 30 µM

outcome, inactive:
CCCNC(=O)OC[C@H]1O[C@H](CCO/N=C/[C@@H](NS(=O)(=O)c2ccc(C)cc2)[C@H](C)/C=C/CC(=O)OC)C=C[C@@H]1Oc1ccc(OC)cc1
Cc1nn(C(=O)N2CCOCC2)c(C)c1C
CCN1CCN(Cc2ccc(OCc3ccccc3)cc2)CC1
O=C(Nc1cccc(C(F)(F)F)c1)/C(=C\c1ccco1)NC(=O)c1cccs1
CSc1n[nH]c(NCc2cccs2)n1
Nc1nnc(SCc2ccc(Cl)cc2)s1
COC(=O)c1cc(OC)c(OC)cc1NC(=O)c1ccccc1
C=CCNC(=O)c1ccccc1NC(=O)c1ccccc1C
CN1CCN(c2nc(N3CCN(c4ccccc4)CC3)ncc2F)CC1
O=C(c1ccc2c(=O)n(CC3CCCO3)c(=S)[nH]c2c1)N1CCN(c2ccccc2)CC1 (centres undefined)
Cc1ccc(CNc2ccc(O)cc2)cc1
OC1(c2cccc(C(F)(F)F)c2)CCN(c2ccc(-c3ccccc3)nn2)CC1
COc1cc2c(cc1OC)C1(Nc3c-2c(C)nn3-c2ccccc2)C(=O)Nc2ccccc21 (centres undefined)
CCOc1ccccc1NC(=O)Cn1cnc2c(nnn2-c2cccc(OC)c2)c1=O
O=C(COc1ccc(/C=N/NC(=O)c2cc3ccccc3o2)cc1Cl)Nc1ccccc1
O=C(NCc1ccc2c(c1)OCO2)c1ccc2c(c1)C(=O)N(CC1CCCO1)C2=O (centres undefined)
CCOC(=O)C1=C(C)NC(=S)N(C(C)=O)C1c1ccc(Cl)cc1 (centres undefined)
CCC(Sc1nc2sc(C(=O)OC)c(C)c2c(=O)n1N)C(=O)N(CC)CC (centres undefined)
N#CC(c1ccc(Cl)nn1)c1ccc(Cl)cc1Cl (centres undefined)
COc1ccc(CCN2C(=O)CN(Cc3ccccc3)CC2=O)cc1OC
CC(=O)c1c(C)nc(-c2ccc(Cl)cc2Cl)n1O
CCOC(=O)Nc1ccc(C)cc1Br
Cc1cc2ncn(C(=O)N3CCC(C)CC3)c2cc1C
Cc1cc(NC(=O)CSc2nc(-c3cccnc3)ccc2C#N)no1
O=C(CSc1nnc(-c2ccccc2Cl)o1)Oc1ccc(Br)cc1
Cc1cccc(CS(=O)(=O)c2nnc([C@H](Cc3ccccc3)NC(=O)OC(C)(C)C)o2)c1
O=C(Nc1cccc(C(F)(F)F)c1)C12CC3CC(CC(C3)C1)C2
Cc1cc(NC(=O)CN2CCN(c3ccc(O)cc3)CC2)no1
Cc1ccc(C(=O)c2coc3c2C(=O)C(=O)c2ccccc2-3)cc1
COCCN1C(=O)c2oc3ccccc3c(=O)c2C1c1ccc(OC)c(OC)c1 (centres undefined)
O=C(NC(=S)Nc1ccc2c(c1)OCO2)c1ccc(Cl)cc1
CCN(CC)c1ccc(N=Cc2ccc(N(CC)CC)cc2O)cc1
Cc1ccc(C(=O)Nc2ccccc2C(=O)NC(C(=O)O)C(C)C)cc1 (centres undefined)
Cc1cc(NS(=O)(=O)c2ccccc2)cc(Cl)c1O
O=C(Nc1cccc2ccccc12)N1CCN(Cc2ccc3c(c2)OCO3)CC1
CCCCn1c(=NC(=O)c2ccco2)c(C(=O)OCC)cc2c(=O)n3ccccc3nc21
CS(=O)(=O)c1nc(-c2cccs2)cc(C(F)(F)F)n1
COCCNC(=O)NC1(C(F)(F)F)Oc2ccc(Cl)cc2O1 (centres undefined)
O=C(NCc1ccc(F)cc1)C1C2C=CC3(CN(Cc4cccnc4)C(=O)C13)O2 (centres undefined)
COc1ccc(S(=O)(=O)CCC(=O)N(C)c2ccc(OC)cc2OC)cc1
Cc1c(Cl)ccc2sc(NC(=O)CN3C(=O)c4ccccc4C3=O)nc12
CCCCN(C)C(=O)C1CCC(=O)N(c2cc(OC)c(OC)c(OC)c2)C1c1ccc(OC)cc1 (centres undefined)
CCCCS/C(N)=N/N=C/c1ccccc1O
N/C(=N\c1nc(C(F)(F)F)cc(=O)[nH]1)Nc1ccc(Cl)cc1
COc1ccc(N2CCN(C(c3cc(OC)ccc3OC)c3nnnn3CC3CCCO3)CC2)cc1 (centres undefined)
N/C(=N\OC(=O)C12CC3CC(CC(C3)C1)C2)c1ccccc1
Cc1cc(C)c2c(=O)n(CC(=O)N3CCC(Cc4ccccc4)CC3)sc2n1
COC(=O)CN1C(C)=Nc2ccc(Br)cc2C1c1ccccc1 (centres undefined)
CCCC/C(C)=N\NC(=O)CNS(=O)(=O)c1ccc([N+](=O)[O-])cc1
CCCC(=O)Nc1sc2c(c1C#N)CCCCC2
Oc1ccc(C=Nc2ccc3ncccc3c2)c(O)c1
CCCCN1C[C@H](O)[C@@H](O)[C@H](O)[C@H]1CO
COc1cccc2cc(C(=O)N(C)C)c(=O)oc12
CC1CCN(CC(=O)N2c3ccccc3CCc3ccccc32)CC1
CCOc1ccc(C2/C(=C(\O)c3c(C)[nH]c(C(=O)OC)c3C)C(=O)C(=O)N2CCN(C)C)cc1 (centres undefined)
O=C(NCc1ccccn1)c1c(O)c2cccc3c2n(c1=O)CC3
COC(C)(C)[C@H](O)COc1c2ccoc2cc2oc(=O)ccc12
Nc1c(NCCN2CCOCC2)c2ccccc2oc1=O
O=C(Nc1cccc(-c2nnc(-c3ccccc3)o2)c1)C1CCCCC1
COc1ccc(C(C)=O)cc1CSc1nc2ccccc2o1
O=C(Nc1cccc2ccccc12)c1onc2c1CCCC2
CNC(=O)C1C(=S)NC(N)=C(C#N)C1c1ccccc1 (centres undefined)
CC(C(=O)NC(=O)NCc1ccccc1)N1C(=O)c2ccccc2C1=O (centres undefined)
CCOC(=O)c1c(-c2ccc(C)cc2)csc1NC(=O)/C(C#N)=C/c1ccc(O)c(OC)c1
CCN(CC)S(=O)(=O)c1ccc(NC2CCCc3ccccc32)nc1 (centres undefined)
Cc1ccc(C(=O)NCCc2nnc(SCC(=O)Nc3nc(-c4ccccc4)cs3)n2C)cc1
CCn1c(CNc2ccc(OC)cc2)nnc1SCC(=O)c1ccc(OC)cc1
CCN(CC)c1ccc(NC2=C(Cl)C(=O)c3ccccc3C2=O)cc1
CCCC(=O)Nc1ccc(C)c(O)c1
CCn1c(Cc2ccc(OC)cc2)nnc1SCC(=O)Nc1cccc(C(=O)OC)c1
Cc1sc2c(=O)n3c(nc2c1C(=O)NCCCN1CCOCC1)CCCCC3
CC(=O)ON1C(C)(C)CC(OC(=O)c2ccccc2)CC1(C)C
O=C(COC(=O)c1cccnc1Nc1cccc(C(F)(F)F)c1)NCc1ccc2c(c1)OCO2
CC(C)c1cc(=O)oc2c3c4c(cc12)CCCN4CCC3
CNC(=S)N/N=C(\C)c1ccc(N2CCOCC2)cc1
O=S(=O)(NCCc1csc(-c2cccnc2)n1)c1ccc2c(c1)OCCO2
COc1ccc(CCn2c(N)c(C(=O)NCc3ccco3)c3nc4ccccc4nc32)cc1OC
C=CCNc1nnc(SC2CC(=O)N(c3ccc(OC)cc3)C2=O)s1 (centres undefined)
OCCn1c(C(F)(F)F)nc2ccccc21
O=C(Nc1ccccc1Cl)NC1(C(=O)N2CCCC2)CCCCC1
O=C(N/N=C/c1ccc(O)c(O)c1O)/C(=C/c1ccc([N+](=O)[O-])cc1)NC(=O)c1ccccc1
Cc1ccccc1NC(=O)c1ccc2c(c1)OCCO2
O=C(NNc1nc2cc3c(cc2s1)OCO3)c1cccc(F)c1
COc1cccc(OCC(=O)NN=C2c3ccccc3-c3ccccc32)c1
COc1ccc(C(=O)OC2CCN(c3ncc(C(F)(F)F)cc3Cl)CC2)cc1
O=C1[C@H]2[C@H]3[C@H](O)[C@H](O)C/C(=N\OC[C@@H](O)COCc4ccco4)[C@@H]3CC[C@H]2C(=O)N1c1ccc(F)cc1F
COC(=O)COc1ccc(S(=O)(=O)NCc2ccncc2)cc1
c1ccc2c(c1)CCCC2C1=NCCN1 (centres undefined)
CC(C[N+](C)(C)C)OC(N)=O (centres undefined)
CCOc1c(OC)ccc2c3c(c(=O)oc12)CCCC3
OC1C2CN3CCN(C2)CC1(Cc1ccccc1)C3 (centres undefined)
Cc1cc(NC(=O)c2sc(Nc3cccc(C(F)(F)F)c3)nc2N)no1
Cc1[nH]nc2c1C(c1ccsc1C)C(C#N)=C(N)O2 (centres undefined)
CCC(C)C1C(C#N)=C(N)Oc2n[nH]c(C)c21 (centres undefined)
CCOC(=O)N1CCN(C(=O)c2nn(-c3ccc(C)cc3)c(=O)c3c2c2ccccc2n3C)CC1
COc1ccc(C(=O)OCC(=O)c2cc(OC)ccc2OC)c(OC)c1
CCOc1ccc(N(CC(=O)NC2CCCCCC2)S(=O)(=O)c2c(C)noc2C)cc1
CCCCCn1c(Sc2ccccc2)nc2c1c(=O)[nH]c(=O)n2C
CCN(CCNC(=O)Nc1ccc(Cl)cc1)c1ccccc1
O=C(c1nnc(Cc2ccc(Cl)cc2)o1)N1CCc2ccccc2C1
CN(C)S(=O)(=O)c1cccc(NC(=O)COC(=O)c2cccc(S(=O)(=O)N3CCc4ccccc4C3)c2)c1
CCOC(=O)c1[nH]c2ccc(OC)cc2c1NC(=S)N1CCN(c2ccccc2)CC1
Cc1cc(C)n(C(=O)CNc2ccc(C)c(C)c2)n1
O=C(NCc1ccco1)C1CCN(S(=O)(=O)Cc2ccccc2)CC1
COc1ccc(Nc2oc(COc3ccc(Cl)cc3)nc2C#N)cc1
COc1ccc(-c2cc(C(F)F)n3ncc(C(=O)n4ccnc4C)c3n2)cc1
COC(=O)C1=C(C)N(c2ccc(F)c(Cl)c2)C(=O)C1
COc1cc(SC#N)ccc1N=Cc1c(C)[nH]n(-c2cccc3ccccc23)c1=O
COc1ccccc1CN=Cc1[nH]c2ccc(Br)c(Cl)c2c1O
